# Screens from PubChem.
# SARS PLP yeast = inhibitors of SARS-CoV papain-like protease in yeast | Potency, µM (series often up to 32.9 µM), inactives show at the highest dose activity, positive = growth rescue, usual class: activators | 330,000 compounds, 0.19% hits | S. cerevisiae expressing SARS-CoV PLpro, growth rescue | AID 485353; calls by dose curve; also: 0% is about no effect; nearly all actives have a fitted effect of over 55% in size
# Pf growth 48h = P. falciparum growth inhibition at 48 hours (one generation); P. falciparum luciferase growth in erythrocytes, 48 h; Potency, µM (series often up to 28.7 µM), inactives show at the highest dose activity change, negative = inhibition, actives largely listed as inhibitors; AID 504832; 310,000 compounds, 5.9% hits; also: % is scaled to controls: 0 for no effect and ±100 for the full control effect
#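 Read-out is firefly luciferase luminescence from an integrated reporter in P. falciparum, so falling signal marks reduced parasite growth. Infected erythrocytes were at 2% hematocrit and 0.1% parasitemia (final) in Albumax-supplemented RPMI 1640.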
# Pf growth 96h = P. falciparum growth inhibition at 96 hours | P. falciparum luciferase reporter growth, 96 h | Potency, µM (doses to about 28.7 µM), inactives show top-dose activity change, negative = inhibition, most hits filed as inhibitors | 320,000 compounds, 6.9% hits; also: % is scaled to controls: 0 for no effect and ±100 for the full control effect
#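 Readout is luminescence from an integrated firefly luciferase in P. falciparum. Red cells, 2% hematocrit and 0.05% parasitemia final, were cultured with compound through two parasite generations (96 hours) at 37 C, 5% CO2.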
# NS1 inh = inhibitors of influenza NS1 protein function. Potency, µM (top dose mostly 46.1 µM), inactives show at the top dose activity, positive = more growth. 270,000 compounds, 0.4% hits; calls by dose curve; also: actives are rising curves; nearly all actives have a fitted effect of over 50% in size
#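 A cell-based growth assay was used: compounds that relieve NS1-induced slow growth of budding yeast raise OD600. Assay medium was yeast nitrogen base with ammonium sulphate and -URA supplement, pH 6.0, with 2% galactose.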
# * = called active by the depositor; ? = inconclusive; nt = no result given; [ ] = remark or other dose. Compounds with a hit are over-represented: about 10% of the library has one in this group of screens. Unless noted, calls follow the shape of the dose curve; as a rule, active = well fitted inhibition curve with a large enough effect; inconclusive = small, poorly fitted or top-dose-only effect, or another doubt; inactive = no such curve, though single readings can be large or run the other way. Potency is read from the fitted curve at half-maximal effect.
SMILES,SARS PLP yeast,Pf growth 48h,Pf growth 96h,NS1 inh
COc1ccccc1CN1CC(C(=O)N(C)CCOc2ccccc2)CCC1=O (stereo unspecified),0%,0%,?,-2%
COc1cc(/C=N/N(c2ccccc2)c2ccccc2)ccc1O,26%,5%,?,-56%
CN(C)S(=O)(=O)c1cc(C(=O)Nc2ccccc2C(=O)NC2CC2)ccc1Cl,4%,?,?,nt
O=C(c1ccc2nc[nH]c2c1)N1CCN(c2ncc(C(F)(F)F)cc2Cl)CC1,-5%,39%,?,8%
COc1ccc(/C(C)=N/NC(=O)c2nnn(-c3nonc3N)c2-c2ccccc2)cc1,-1%,6%,62%,-10%
CCCCNC(=O)[C@H](CSCc1ccccc1)N1Cc2ccccc2C1=O,3%,4%,?,-60%
COc1ccc(C2c3c(ncn(CCCN4CCOCC4)c3=N)Oc3ccc4ccccc4c32)cc1OC (stereo unspecified),1%,4.1µM*,1.9µM*,2%
C#CCOCCOCCOCCNc1nc(N2CCN(C(=O)CCCCCCCCCCNC(=O)[C@H]([C@@H](C)CC)n3cc(CCCCCN)nn3)CC2)nc(N2CCN(C(=O)CCCCCCCCCCNC(=O)[C@H](CCCCN)n3cc(CCCC(=O)O)nn3)CC2)n1,-1%,12µM*,?,nt
COc1ccc(NC(=O)C2CCCNC2=O)cc1 (stereo unspecified),1%,24%,6.6µM*,0%
COc1cc(/C=N/NC(=S)NC(C)C)ccc1OCC(=O)Nc1c(C)cc(C)cc1C,8%,12µM*,13µM*,?
CC(C)CCNC(=O)CCC(=O)NNc1nc2ccccc2c2nc(-c3ccccc3)nn12,20%,15%,10µM*,-6%
COc1ccc(C2c3c(oc4c(C)cc(C)cc4c3=O)C(=O)N2Cc2cccnc2)cc1OC (stereo unspecified),-9%,0%,9.3µM*,-1%
O=c1c2ccccc2nc(COc2ccccc2)n1/N=C/c1ccc(O)c(O)c1,-1%,?,?,-2%
O=C(CN1CCN(Cc2ccccc2)C1=O)NCCCN1CCOCC1,-2%,nt,2.9µM*,5%
COc1ccccc1N1CCN(C(=O)CCNC(=O)c2ccco2)CC1,3%,43%,37%,nt
CN1CCN(C2=C(NS(=O)(=O)c3ccccc3)C(=O)c3ccccc3C2=O)CC1,5%,4.1µM*,?,6%
CC(=O)c1c(C)[nH]c(C(=O)OCC(=O)NCc2cccs2)c1C,3%,64%,112%,nt
CCOC(=O)c1cc(-c2ccc3c(c2)OCCO3)nc2c1c(C)nn2CCC#N,4%,9.3µM*,nt,-19%
COc1ccccc1CC1(C)NC(=O)N(CC(=O)N2CC(C)OC(C)C2)C1=O (stereo unspecified),15%,6%,0.52µM*,5%
CCc1c(C)sc(NC(=O)OC)c1C(N)=O,-2%,40%,4.1µM*,-43%
O=C(c1ccco1)N1CCN(C(=O)c2ccc(CS(=O)c3ccc(Cl)cc3)o2)CC1 (stereo unspecified),9%,8%,?,5%
CC[C@@]12C(=O)N(c3cccc(Cl)c3)C(=O)N1[C@H](c1ccc(Br)cc1)[C@@H]1C(=O)N(C(C)(C)C)C(=O)[C@@H]12,2%,9.3µM*,?,nt
Cc1cc(OCC(=O)NNC(=S)NCC2CCCO2)cc(C)c1Cl (stereo unspecified),-8%,6%,-24%,28%
O=C(Nc1cccc(S(=O)(=O)N2CCOCC2)c1)c1cn(-c2ccccc2)nc1-c1ccc(F)cc1,1%,17%,40%,13%
COc1cccc(C2C=C(c3ccc(Br)s3)Nc3ncnn32)c1OC (stereo unspecified),-7%,?,2.3µM*,-20%
SMILES,SARS PLP yeast,Pf growth 48h,Pf growth 96h,NS1 inh
Cc1ccc(-c2nn(-c3ccccc3)cc2C(=O)Nc2ccc(C)c(S(=O)(=O)N3CCOCC3)c2)cc1,0%,10µM*,?,10%
CCCCN1C(=S)NC[C@@H]1c1ccccc1,3%,?,-20%,3%
CC(C)NC(=S)N/N=C/c1ccc(C(C)(C)C)cc1,15%,?,?,-4%
Cc1ccc2c(ccc[n+]2CC(=O)c2ccccc2)c1,?,15µM*,-5%,-9%
CC(=O)OC(C(=O)N1CCN(c2ccc(F)cc2)CC1)c1ccccc1 (stereo unspecified),?,32%,12µM*,-11%
CCC1CCCCN1CCCNC(=O)CSc1nc2nc(C)c(Cc3ccc(C)cc3)c(C)n2n1 (stereo unspecified),-3%,?,30%,11%
COc1ccc(C(C)=O)cc1CC(C(=O)c1ccc(C)c(C)c1)N(C)C (stereo unspecified),-19%,-29%,-13%,4%
O=C(O)CSc1ncccc1[N+](=O)[O-],nt,nt,nt,-4%
COc1ccc(CCNC(=O)C2CCN(C(=O)c3ccccc3)CC2)cc1,-2%,-3%,?,4%
COc1ccccc1CNC(=O)c1c(-c2ccccc2)nn(-c2ccccc2)c1C,3%,nt,9.3µM*,-4%
COc1ccc(OCCOC(=O)c2ccc(-n3cnnn3)cc2)cc1,-1%,nt,?,-59%
COC(=O)CC1(C(=O)OC)Oc2ccc(Br)cc2C(=O)N1c1cc(Cl)cc(Cl)c1 (stereo unspecified),-2%,5.2µM*,9.3µM*,-1%
Nc1cccc(-n2nnnc2CN2CCOCC2)c1,13%,0%,10µM*,7%
CC1CCC(NC(=O)CSc2nnnn2C)CC1 (stereo unspecified),-2%,22%,91%,nt
COc1ccccc1C1=CC(=O)C[C@H](c2ccc(Cl)cc2)C1,0%,7.4µM*,?,nt
COc1ccccc1C(=O)NNC(=O)c1ccccc1Br,2%,10%,10µM*,0%
Cn1cc(/C=C(\NC(=O)c2ccccc2Cl)C(=O)NCCN2CCOCC2)c2ccccc21,0%,?,?,-5%
NC(=S)N/N=C/c1ccc(C23CC4CC(CC(C4)C2)C3)cc1,?,2.6µM*,?,0%
Cc1cc(Nc2ccc(C)c(F)c2)n2ncnc2n1,-5%,1.5µM*,34%,0%
Cn1c(=O)c2c(nc(CN3CCc4ccccc4C3)n2Cc2ccc(Cl)cc2)n(C)c1=O,-7%,10%,-19%,6%
CC(=O)Nc1ccc(/C=N/NC(N)=S)cc1,nt,1%,-3%,nt
CCC(=O)N1CCN(c2ccc(Cl)cc2NC(=O)Cc2ccc(Cl)cc2)CC1,-14%,nt,13µM*,1%
O=C1C=C(c2cc3ccccc3o2)C[C@@H](c2ccc(F)cc2)C1,0%,?,?,nt
Cc1ccc(-n2nc3c(=O)n(CC(=O)NCc4ccc(C)o4)nc(C)c3c2C)cc1,3%,15%,?,11%
CC(NCC(=O)Nc1ccccc1C(=O)NC1CC1)c1ccc(S(N)(=O)=O)cc1 (stereo unspecified),11%,-10%,42%,nt
C=CCc1cccc(CNc2c(C)n(C)n(-c3ccccc3)c2=O)c1O,-10%,10µM*,66%,8%
CCOc1ccccc1CNC(=O)CCNS(=O)(=O)c1ccc2[nH]c(=O)oc2c1,3%,?,?,-3%
C/C(=N\NC(=O)c1ccccc1[N+](=O)[O-])c1ccc(Br)s1,-2%,-2%,59%,1%
Cn1c(CC(=O)Nc2ccccc2Cl)nnc1SCC(=O)NC1CCCCC1,1%,-1%,8%,-2%
